# In PubChem BioAssay:
# The source made the active and inactive calls. Unless noted, how the calls were made is not given here.
# Key:
# [1] = test system: XIP peptide (Xip251-270) binding; experiment: XIP fragment 251-270 binding compounds – biochemical, small-molecule microarray, fluorescence 635/667 nm, 0.1 µg/mL protein, primary screen (AID 1182); conditions: fluorescent protein binding, 635 nm, higher = more signal, called active from +8 up or from −8 down
# XIP peptide (Xip251-270) = experiment: compounds binding XIP fragment 251-270 – biochemical, small-molecule microarray, fluorescence 635/667 nm, 0.5 µg/mL protein, primary screen (AID 1183); conditions: fluorescence 635 nm, higher = more signal
# [2] = blood-stage malaria parasite viability loss – strain 3D7, DAPI fluorescence, 100 nL, primary screen (AID 1184);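 further: parasites grown inside human red blood cells in medium with human serum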; conditions: P. falciparum 3D7 growth, 3 d, higher = more signal
# [3] = biological target: Homeobox protein Hox-A13 (Mus musculus) (UniProt Q62424); experiment: disruptors of Hoxa13 oligonucleotide interaction – biochemical, fluorescence polarization, labeled oligonucleotide, primary screen (AID 1185); conditions: Hoxa13:DNA binding, 15 min, higher = more signal, called active from +8 up or from −8 down
# [4] = blockers of DNA damage checkpoint Chk1 activation – imaging, HeLa, hydroxyurea, phospho-Chk1 antibody, percent positive cells, primary screen (AID 1186); conditions: hydroxyurea-induced phospho-Chk1 immunofluorescence imaging, higher = more signal
# [5] = blockers of DNA damage checkpoint Chk1 activation – imaging, HeLa, hydroxyurea, phospho-Chk1 nuclear intensity, primary screen (AID 1187); conditions: hydroxyurea-induced phospho-Chk1 immunofluorescence imaging, higher = more signal
# Sequence of Homeobox protein Hox-A13 (Mus musculus) (Q62424 whole entry, looked up): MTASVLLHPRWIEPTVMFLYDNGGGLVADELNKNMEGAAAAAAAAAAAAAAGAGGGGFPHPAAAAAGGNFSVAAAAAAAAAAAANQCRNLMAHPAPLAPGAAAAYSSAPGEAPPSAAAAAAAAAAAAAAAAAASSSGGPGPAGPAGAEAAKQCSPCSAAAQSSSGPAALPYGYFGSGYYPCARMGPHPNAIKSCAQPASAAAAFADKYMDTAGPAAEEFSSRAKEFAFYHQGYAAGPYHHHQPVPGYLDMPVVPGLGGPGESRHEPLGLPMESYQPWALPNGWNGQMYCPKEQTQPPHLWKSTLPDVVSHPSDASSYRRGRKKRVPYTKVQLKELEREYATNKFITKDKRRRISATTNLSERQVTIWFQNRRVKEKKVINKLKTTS
Structure (SMILES),composite z-score [1],composite z-score (XIP peptide (Xip251-270)),z-score [2],z-score [3],z-score [4],z-score [5]
CCOC(=O)C1=CC[C@@H](c2ccc(OC)cc2)N(S(=O)(=O)c2ccc(C)cc2)[C@H]1CC,0.441 (inactive),0.463,-2.03,-0.507 (inactive),-0.819 (inactive),-0.599 (inactive)
CC(=O)c1ccc(C(O)C2C=CC3C(=O)N(c4ccccc4)C(=O)C3N2Nc2ccc(C(C)C)cc2)cc1 (stereo not given),0.248 (inactive),0.525,-1.33,-2.09 (inactive),0.0577 (inactive),-0.371 (inactive)
CC(C)NC(=O)[C@@]1(c2ccc([N+](=O)[O-])cc2)CC(=O)N(CC23CC4CC(CC(C4)C2)C3)[C@@H]1c1ccc(CO)cc1,1.26 (inactive),0.918,-0.948,-4.97 (inactive),0.103 (inactive),0.412 (inactive)
CC1CC/C=C\[C@H]2OC34C=CCN(C(C)(C)C)C(=O)[C@H]3N(CCCO)C(=O)[C@@H]4C2C(=O)O1 (stereo not given in full),0.453 (inactive),0.774,0.428,-3.59 (inactive),0.0854 (inactive),-0.248 (inactive)
C[C@@H]1NC(=O)C([C@@H](C)OCc2ccccc2)NC(=O)[C@@]23C(=O)N[C@@H](Cc4ccccc4)C2[C@H](C)[C@@]2(C)O[C@H]2C3/C=C/C/C=C\CNC1=O (stereo not given in full),-0.501 (inactive),-0.458,0.0074,-7.4 (inactive),-0.0202 (inactive),-0.0344 (inactive)
CCCC=C(CCC)[C@@H](NC(=O)c1ccc(C(F)(F)F)cc1)c1ccc(C(F)(F)F)cc1,0.237 (inactive),0.541,-0.702,-3.88 (inactive),-0.136 (inactive),-0.377 (inactive)
COC(=O)[C@@]1(Cc2ccccc2)[C@H]2c3cc(C(=O)N(C)C)n(Cc4ccc(C(F)(F)F)nc4)c3C[C@H]2CN1C(=O)c1ccccc1,0.119 (inactive),0.337,-1.24,-3.46 (inactive),0.296 (inactive),0.0603 (inactive)
C=CCN1Cc2ccccc2[C@H]2OC(c3ccc(OCCCO)cc3)=N[C@@]2(CCS(=O)(=O)c2ccccc2)C1=O,1.61 (inactive),0.767,-2.18,-3.88 (inactive),-0.163 (inactive),-0.237 (inactive)
O=C1NC(=O)C2C1C=CC(C(O)c1ccc([N+](=O)[O-])cc1)N2Nc1ccccn1 (stereo not given),-0.254 (inactive),0.726,1.21,-2.37 (inactive),-0.284 (inactive),-0.347 (inactive)
[N-]=[N+]=Nc1ccccc1[C@@H]1OC(c2ccc(OCCCO)cc2)=N[C@]1(Cc1ccccc1)C(=O)NCCN1CCOCC1,0.764 (inactive),0.441,-2.65,-3.81 (inactive),-0.437 (inactive),-0.456 (inactive)
CCCCN1CC=CC23O[C@@H]4/C=C\CCCOC(=O)C4[C@H]2C(=O)N(C(CO)C(C)C)[C@@H]3C1=O (stereo not given in full),1.4 (inactive),-0.492,1.18,-5.81 (inactive),0.458 (inactive),0.188 (inactive)
C=CCC(OC(C)=O)[C@@H]1[C@@H](N(Cc2cc3ccccc3o2)C(=O)c2cccc3ccccc23)c2cc(OCCCO)ccc2N1C(=O)c1ccc2ccccc2n1 (stereo not given in full),-0.667 (inactive),0.202,-1.99,-1.2 (inactive),-0.0897 (inactive),0.0983 (inactive)
COc1ccccc1CN1C(=O)c2ccccc2[C@](Cc2ccccc2I)(C(=O)NCC(C)C)[C@@H]1c1ccc(CO)cc1,0.935 (inactive),0.932,-0.409,-3.82 (inactive),-0.287 (inactive),-0.208 (inactive)
COC(=O)[C@@]1(Cc2ccccc2)N=C(c2ccc(OCCCO)cc2)O[C@H]1c1ccccc1CN=[N+]=[N-],-0.139 (inactive),0.85,-2.42,-1.25 (inactive),-0.727 (inactive),-0.906 (inactive)
C=C(C)[C@@H]1CC=C(C(O)C2C=CC3C(=O)N(C)C(=O)C3N2Nc2ccc([N+](=O)[O-])cc2[N+](=O)[O-])CC1 (stereo not given in full),-0.0868 (inactive),0.641,0.481,-4.28 (inactive),0.385 (inactive),0.279 (inactive)
Cc1ccc(S[C@]2(C(=O)NCC(F)(F)F)CC(=O)N(Cc3ccccc3C(F)(F)F)[C@@H]2c2ccc(CO)cc2)cc1,0.859 (inactive),0.843,0.186,-1.74 (inactive),0.145 (inactive),0.518 (inactive)
C=C(/C(=C/C[C@@H](OC(C)=O)c1cccc(OCCO)c1)c1cnc2ccccc2c1)C(C)C,-0.136 (inactive),0.725,-2.95,-5.04 (inactive),0.0066 (inactive),0.0865 (inactive)
COc1cc(CO)cc(I)c1O[C@H]1C=C(C(=O)NCCO)C[C@@H]2O[C@H]12,0.28 (inactive),0.347,-1.41,-7.29 (inactive),0.552 (inactive),0.361 (inactive)

Structure (SMILES),composite z-score [1],composite z-score (XIP peptide (Xip251-270)),z-score [2],z-score [3],z-score [4],z-score [5]
CCOC(=O)C[C@H]1[C@H](OC(=O)c2cc3ccccc3oc2=O)[C@@H](NC(=O)CC(C)C)c2cc(OCCCO)ccc2N1C(=O)Cc1ccc(OC)cc1,0.101 (inactive),0.686,-2.45,-4.83 (inactive),0.372 (inactive),-0.268 (inactive)
O=C(NC1CC1)[C@@H]1c2ccccc2C(=O)N(CC23CC4CC(CC(C4)C2)C3)[C@H]1c1ccc(CO)cc1,0.383 (inactive),0.686,-2.22,-5.05 (inactive),-0.0001 (inactive),0.169 (inactive)
O=C1O[C@H](Cc2ccccc2)[C@@H]2[C@H]3C=CCCC=C3CN2[C@H]1Cc1ccc(O)cc1,0.127 (inactive),-0.61,-0.947,-9.53 (active),0.167 (inactive),-0.122 (inactive)
CCOC(=O)C1=CC[C@@H](c2ccc(OC)cc2)N(S(=O)(=O)c2ccc(C)cc2)[C@H]1c1ccc(C)cc1,0.3 (inactive),0.44,0.869,-0.57 (inactive),-0.0113 (inactive),-0.5 (inactive)
COC(=O)[C@H](Cc1ccccc1)N1CC2=CCCC=C[C@@H]2[C@H]1[C@H](O)Cc1ccccc1,0.444 (inactive),-0.221,-0.926,-6.25 (inactive),-0.359 (inactive),-0.685 (inactive)
CCCc1cc2c(n1CCc1ccc(Cl)cc1)C(C)C1CN(C(=O)c3ccccc3)C(C)(C(=O)OC)C21 (stereo not given),-0.573 (inactive),0.201,-1.18,-5.05 (inactive),0.853 (inactive),0.692 (inactive)
COC(=O)[C@@]1(Cc2ccc(F)cc2)[C@H]2c3cc(C(=O)N4CCCC4)n(CCc4ccccn4)c3C[C@H]2CN1C(=O)c1ccccc1,0.405 (inactive),-0.189,-1.31,-4.83 (inactive),0.227 (inactive),0.247 (inactive)
CCOC(=O)c1cn(C[C@H](Cc2ccccc2)NC(=O)N[C@H](CO)CCc2oc(C(C)=O)c(C(=O)OC)c2C(=O)OC)nn1,0.534 (inactive),0.635,-1.63,-2.67 (inactive),-0.107 (inactive),0.432 (inactive)
O=C1[C@@H]2[C@@H](CC(COc3ccccc3)=C([C@H](O)CCc3ccccc3)[C@@H]2CO)C(=O)N1Cc1ccccc1,-0.268 (inactive),0.73,-0.0811,-6.92 (inactive),-0.556 (inactive),-0.945 (inactive)
COc1ccc(NN2C(C(O)c3ccc(I)cc3)C=CC3C(=O)N(C4CCCCC4)C(=O)C32)cc1 (stereo not given),1.63 (inactive),0.618,-0.684,-3.31 (inactive),0.0831 (inactive),-0.481 (inactive)
COc1ccc([Si](C)(C)[C@@H]2[C@@H](CC(=O)N(CCO)Cc3ccccc3)O[C@]3(C(=O)N(Cc4ccc(I)cc4)c4ccccc43)[C@H]2C)cc1,1.59 (inactive),0.256,-2.2,-2.17 (inactive),-0.168 (inactive),-0.299 (inactive)
CCCCCCc1nc(-c2ccc(-c3ccc(Cl)c(Cl)c3)o2)cc2c1[Si](C(C)C)(C(C)C)OC2,0.108 (inactive),-0.0619,-2.22,-3.51 (inactive),-0.6 (inactive),-0.222 (inactive)
CCCCC(O)C1C=CC2C(=O)N(c3ccccc3)C(=O)C2N1Nc1ccc([N+](=O)[O-])cc1 (stereo not given),0.0204 (inactive),0.598,-0.496,-4.62 (inactive),0.391 (inactive),0.501 (inactive)
Cc1ccc(C(C)CC(O)C2C=CC3C(=O)N(C)C(=O)C3N2Nc2ccccc2)o1 (stereo not given),0.476 (inactive),0.383,0.385,-4.68 (inactive),0.163 (inactive),-0.0486 (inactive)
COCCCNC(=O)[C@@]1(CCC(=O)OC(C)(C)C)COC(c2ccc(OCCCO)cc2)=N1,0.192 (inactive),0.732,-0.547,-5.74 (inactive),-0.0385 (inactive),0.304 (inactive)
CCCN1C(=O)[C@@]2(c3ccc([N+](=O)[O-])cc3)CC(=O)N(CC34CC5CC(CC(C5)C3)C4)[C@@H]2c2ccc(CO)cc21,-0.349 (inactive),0.483,0.877,-1.71 (inactive),0.177 (inactive),-0.16 (inactive)
CCOC(=O)C1=C[C@@H](C(C)(C)C)N(S(=O)(=O)c2ccc(C)cc2)[C@H]1c1ccc(C#N)cc1,-0.331 (inactive),0.662,-1.82,-0.543 (inactive),0.892 (inactive),1.21 (inactive)
